Mtb hypoxia inh: PubChem AID 1159583; M. tuberculosis hypoxia-regulated fluorescent reporter, fluorescence; fluorescence inhibition, % (test concentration not listed); 300,000 compounds, 0.1% hits; in the data active = fluorescence inhibition mostly above about 23%, no sharp cut-off; inactive = mostly below about 17%
FBA Mtb inh: Mtb FBA enzyme inhibitors, primary screen, biochemical, fluorescence, strain H37Rv; inhibition, % at 1 µM; purified M. tuberculosis FBA, fluorescence read-out; Fructose-bisphosphate aldolase (Mycobacterium tuberculosis (strain ATCC 25618 / H37Rv)), …; 360,000 compounds, 2.3% hits; AID 588726, 2011;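 also: 0% = vehicle and 100% = reference inhibitor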
Rv3671c protease: Rv3671c serine protease inhibitors, primary screen, biochemical, fluorescence polarization, M. tuberculosis H37Rv; P9WHR9; inhibition, % at 5.96 µM; 320,000 compounds, 0.048% hits; AID 2606, 2010; in the data active = inhibition above about 38%;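 also: extracellular domain of Rv3671c used as enzyme; 0% = enzyme with DMSO and 100% = no enzyme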
GDH-TPI counter-1: GDH-TPI coupling enzyme inhibitors, primary screen, artefact control for M. tuberculosis FBA inhibitor project, biochemical, absorbance, full deck; GDH-TPI coupled enzyme counterscreen, NADH absorbance; inhibition, % at 4.8 µM; 360,000 compounds, 1.2% hits; AID 588335, 2011; in the data active = inhibition above about 30%;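 also: 0% = DMSO wells and 100% = wells lacking the enzyme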
Mtb UGM inh: M. tuberculosis UGM enzyme inhibitors, primary screen, biochemical, fluorescence polarization, single point | AID 504406, 2011 | inhibition, % at 10 µM | purified UGM, fluorescence polarization probe displacement | UDP-galactopyranose mutase (Mycobacterium tuberculosis (strain ATCC 25618 / H37Rv)), … | 320,000 compounds, 0.06% hits; in the data active = inhibition above about 10%, passing the limit was not always enough
Target sequence (P9WIQ1 whole entry, looked up): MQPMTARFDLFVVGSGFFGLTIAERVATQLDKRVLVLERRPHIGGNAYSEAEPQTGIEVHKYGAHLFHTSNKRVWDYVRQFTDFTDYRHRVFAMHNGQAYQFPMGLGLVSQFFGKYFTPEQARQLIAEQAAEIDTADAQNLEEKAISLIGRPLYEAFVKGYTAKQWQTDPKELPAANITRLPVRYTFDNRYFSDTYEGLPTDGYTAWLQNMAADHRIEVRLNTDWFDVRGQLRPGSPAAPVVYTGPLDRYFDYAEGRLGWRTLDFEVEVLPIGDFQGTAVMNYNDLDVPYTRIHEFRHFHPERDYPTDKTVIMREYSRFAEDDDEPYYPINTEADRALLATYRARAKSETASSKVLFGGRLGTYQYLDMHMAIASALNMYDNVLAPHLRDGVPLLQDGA
FadD28 binding: inhibitors of FadD28 bisubstrate probe binding, primary screen, biochemical, fluorescence polarization, single point; Mycobacterium tuberculosis FadD28 fatty-acid-AMP ligase; inhibition, % at 12.5 µM; 360,000 compounds, 0.22% hits; AID 588549, 2011; in the data active = inhibition above about 8.5%, passing the limit was not always enough
Mtb FBA inh conf: M. tuberculosis aldolase blockers, biochemical, fluorescence, strain H37Rv, confirmation; AID 651616, 2012; purified M. tuberculosis FBA, fluorescence read-out; inhibition, % at 1 µM; 5,600 compounds, 78% hits; shares compounds with FBA Mtb inh;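 also: 0% = vehicle wells and 100% = reference inhibitor wells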
GDH-TPI counter-2: GDH-TPI coupling enzyme inhibitors, artefact control for M. tuberculosis FBA inhibitor project, biochemical, fluorescence, high throughput. shares compounds with FBA Mtb inh. GDH-TPI coupled enzyme counterscreen. 5,600 compounds, 81% hits. AID 652141, 2013. inhibition, % at 1 µM; in the data active = inhibition above about 10%
GDH-TPI DR: GDH-TPI coupling enzyme inhibitors, dose response, artefact control for M. tuberculosis FBA inhibitor project, biochemical, fluorescence, IC50. GDH-TPI coupled enzyme assay, artifact counterscreen. IC50, µM. 170 compounds, 79% hits. shares compounds with FBA Mtb inh; call rule not given here
* hit, by the source's call; . = not tested or not shown; + = active, no number. This is a sample that favours compounds with a hit; in the whole collection about 3.5% have one here. Rule as the data show it, unless noted: active = inhibition above about 27%; inactive = the rest.

SMILES	Mtb hypoxia inh	FBA Mtb inh	Rv3671c protease	GDH-TPI counter-1	Mtb UGM inh	FadD28 binding	Mtb FBA inh conf	GDH-TPI counter-2	others
CCCc1cc(=O)oc2cc(C)cc(OCC(=O)NCc3cccnc3)c12	-2.0	76.3*	-1.4	1.5	-2.5	-4.2	+	+
COC(=O)C(Cc1ccc(O)cc1)NC(=O)Cn1ccc(NC(=O)OCc2ccccc2)nc1=O (centres undefined)	2.0	.	.	.	.	.	.	.
COc1ccccc1CC(=O)Nc1ccc(-c2nnc(-c3ccco3)o2)cc1	6.9	83.0*	-11.0	18.3	-1.1	-3.5	51.1*	42.1*
COc1ccc(OC)c(C=NNC(=O)c2c(C)nc3cc(C)ccn23)c1	-1.3	.	.	.	.	.	.	.
COc1ccc(C=NNC(=O)c2ccc(N(C)S(=O)(=O)c3ccccc3)cc2)cc1	-8.6	.	.	.	.	.	.	.
COc1ccccc1C(=O)NN=Cc1cnc2ccccc2n1	-18.1	.	.	.	.	.	.	.
O=C(O)c1ccccc1NC(c1ccccc1)c1ccc2cccnc2c1O (centres undefined)	.	37.9*	.	13.3	.	-1.3	+	+
C=C1CC(C(=O)N/N=C/c2ccc(O)cc2)C1	.	3.6	-7.2	4.4	2.4	1.2	.	.
NC(=O)CSc1oc(-c2ccc(F)cc2)nc1S(=O)(=O)c1ccccc1	6.5	62.0*	1.4	8.9	1.7	-1.6	158.2*	89.0*
Cc1cc[n+](-c2[nH]c(=O)sc2C=NNC([S-])=Nc2ccccc2)cc1C	16.7	.	.	.	.	.	.	.
CC1=CC2=NC(=O)CC(C)(C(=O)N(CC(=O)NC3CCCC3)Cc3ccc(Cl)cc3)N2C=C1 (centres undefined)	6.5	57.9*	3.1	-3.9	-1.2	-2.3	115.1*	122.2*
COc1ccc(SCC(Cc2ccccc2)N2CCC(C(C)(C)C)CCC2=O)cc1 (centres undefined)	-1.0	.	.	.	.	.	.	.
Cc1ccc(/C=C2\SC(=S)N(NS(=O)(=O)c3ccc(C)cc3)C2=O)cc1	9.2	-5.7	-2.4	15.4	-0.9	-0.4	.	.
COc1ccccc1C1CN(c2ccccc2)N=C1c1cccs1 (centres undefined)	15.6	84.7*	-1.3	6.6	-3.9	-3.0	4.3	-4.5
CCc1n[nH]c(=S)n1N=Cc1ccc(N(CC)CC)cc1	-4.8	.	.	.	.	.	.	.
Cc1ccc(/C=N/NC(=O)c2cc3c(ccc4ccccc43)o2)o1	.	5.3	.	22.1	.	-1.6	.	.
Cc1cccc(C=Nc2ccccc2C(N)=O)c1	6.0	35.6*	3.0	2.1	1.1	0.3	139.9*	100.9*
COc1cc2cc(CN(Cc3cccnc3)C(=O)NCc3ccccc3)c(=O)[nH]c2cc1OC	6.4	32.4*	6.5	26.0	-0.7	-2.0	25.8	19.7*
CC1(C)CC2CC(C)(CN2C(=O)COC(=O)c2cc(Cl)cc(Cl)c2N)C1 (centres undefined)	7.3	22.9	-3.5	-0.4	-0.8	-1.5	.	.
NC(=O)C1CCN(C(=O)CCC(=O)c2ccc(F)cc2)CC1	16.6	53.5*	0.6	-2.6	-1.6	-1.1	135.5*	127.9*
Cn1c(=O)cc(C(=O)NN=Cc2ccc(F)cc2)[nH]c1=O	2.7	.	.	.	.	.	.	.
NC(N)=NN=Cc1ccc(OCc2ccccc2)c(OCc2ccccc2)c1	12.0	.	.	.	.	.	.	.
COc1ccc(CN2CCC(=O)N(C(CO)c3ccccc3)CC2)cc1 (centres undefined)	8.8	.	.	.	.	.	.	.
Cc1ccc(CNC(=O)c2cc3c(=O)n4ccccc4nc3n(Cc3ccco3)c2=N)cc1	-3.3	62.8*	0.0	22.4	-0.1	-0.9	54.2*	47.7*
CCCCn1nc2cc(C(=O)NCc3ccc4c(c3)OCO4)ccc2c1OCC	2.1	33.9*	2.8	-0.9	-3.7	1.6	175.8*	140.5*
SMILES	Mtb hypoxia inh	FBA Mtb inh	Rv3671c protease	GDH-TPI counter-1	Mtb UGM inh	FadD28 binding	Mtb FBA inh conf	GDH-TPI counter-2	others
CN(C)C(=O)c1cccn(Cc2ccc(C(F)(F)F)cc2)c1=O	17.5	0.9	8.2	6.0	1.5	-0.9	.	.
O=C(C[n+]1ccccc1)NN=Cc1ccco1	3.1	.	.	.	.	.	.	.
O=C(C[n+]1cccc(C=NO)c1)N(Cc1ccccc1)Cc1ccccc1	6.8	.	.	.	.	.	.	.
Nc1ccc2c(c1)nnn2-c1ccccc1	5.3	30.6*	-0.6	-7.2	2.3	-1.6	190.3*	151.6*
O=[N+]([O-])c1cc(C=NNc2nc3ccccc3[nH]2)c(O)cc1O	11.8	.	.	.	.	.	.	.
O=C(COC(=O)c1cccc2ccccc12)NCC1CCCO1 (centres undefined)	3.2	36.4*	4.4	3.3	-3.0	-2.3	137.2*	119.5*
CCOC(=O)c1[nH]c2ccc(OC)cc2c1NC(=O)CCN1CCSCC1	-3.5	71.0*	-10.8	5.0	-0.3	-3.4	50.6*	43.3*
COc1ccc(C=c2sc(=CC(=O)c3ccc(C)cc3)[nH]c2=O)cc1OC	9.2	.	.	.	.	.	.	.
CCOP(=O)(OCC)c1nc(-c2ccc(Cl)cc2)oc1NCc1ccccc1	-11.3	78.9*	4.0	13.6	-0.9	-1.6	79.6*	101.5*
C=C(C)COc1cc2oc(=O)c(CC(=O)N3C[C@H]4C[C@@H](C3)c3cccc(=O)n3C4)c(C)c2cc1Cl	.	67.5*	4.4	22.6	0.7	-2.0	1.6	-3.0
Cc1ccccc1/C=N/N=C1/NC(=O)CCS1	.	29.0*	14.5	31.7*	1.5	-3.5	127.9*	90.3*
COc1ccc(-c2nc(-c3cccc(C)c3)no2)cc1OC	6.7	0.4	-9.2	10.7	0.4	-0.5	.	.
CC1CCCC(C)N1N=Cc1ccccc1F (centres undefined)	-1.7	.	.	.	.	.	.	.
NC(Cc1ccc([N+](=O)[O-])cc1)=NOC(=O)c1ccccc1F	1.0	.	.	.	.	.	.	.
CCCCN(CCCC)Cc1cc(=O)oc2cc(OC)ccc12	.	44.8*	.	.	.	0.2	+	+

From PubChem
